Among the data in ChEMBL document CHEMBL4513216, “Probing the Open Global Health Chemical Diversity Library for Multistage-Active Starting Points for Next-Generation Antimalarials” (ACS Infect Dis, 2020) are INHIBITION values, retold here.

About 8,600 (12%) of roughly 69,000 compounds showed an effect of 50% or more. Many of the other results were omitted from the sample, so strong results are more common in it than they were.

For this assay, the system named is Plasmodium berghei. The assay can be described thus: Screen against P. berghei liver stage (PbLuc), transformed with Luciferase, at 10uM. Conditions: tested at 10 uM. Format: functional, HepG2.
With `Cc1noc(C)c1CN(C)C(=O)CCn1c(=O)n(C)c2ccccc21`, the INHIBITION amounted to -6.61%. Then `Cc1[nH]nc2ncc(C(=O)N3CCN(CC(C)O)CC3)cc12` (configuration not stated), with -0.96%. As to `O=C(c1sccc1C1CC1)N1CCN(CC(F)(F)F)CC1`, the INHIBITION is on record as 27.6%. As for `O=C(NCc1ccccc1CN1CCOCC1)c1ccc(Br)cc1F`, the INHIBITION is 62.3%. As for `CCS(=O)(=O)Cc1csc(-c2ccc(S(C)(=O)=O)cc2)n1`, the INHIBITION is listed as 3.4%. Turning to `CN(C)c1cc(C(=O)N2CCN(c3cc(C#N)ccn3)CC2)ccn1`, the INHIBITION was -8.95%. In the case of `Cc1c(C2N3CC4(C(C)C)CN2CC(C(C)C)(C3)C4=O)[nH]c(=O)[nH]c1=O` (configuration not stated) it was 54.3%; in that of `CCNCCOc1ccc(-c2cc(N)nc3[nH]ccc23)cc1`, 59.5%; in that of `COC(=O)c1cccn1C1CCN(Cc2ccccc2)CC1`, 56.1%. Regarding `CCN(CC)Cc1ccc(C(=O)N2CCCC2Cn2cccn2)cc1` (configuration not stated), the INHIBITION turned out to be 56.85%. In the case of `Cc1nc(CN2CCN(C(=O)CCc3ccco3)CC2)cs1` it was 42.9%; in that of `CCCc1nc(C)cc(NCc2ccc(S(N)(=O)=O)cc2)n1`, 18.5%; in that of `COc1ccc(CN(Cc2ccccn2)Cc2cncn2C)cc1`, 23.9%. On to `CCc1nc(C)c(C(=O)NCC2COc3cc(OC)ccc3C2)o1` (configuration not stated), for which the INHIBITION was 53.2%. Consider `CNc1cnc(CC2COCCN(CCOc3ccccc3)C2)cn1` (configuration not stated), for which the INHIBITION worked out at 39.7%. For the molecule `CC1CN(Cc2noc(C3CC3)n2)CCN1Cc1nccn1C` (configuration not stated), the INHIBITION came out at 55.9%. Then `CS(=O)(=O)Cc1noc(CN(Cc2ccco2)c2ccccc2)n1`, with 54.4%; and `N#Cc1cc(NC(=O)c2ccccn2)ccc1N1CCC(O)CC1`, with -5.25%. As for `CN(C)C(=O)[C@H]1C[C@H]2OCC[C@H]2N(CCOc2ccc(Cl)cc2)C1`, the INHIBITION was found to be 1.48%. For the molecule `CC(C(N)=O)S(=O)(=O)Cc1cc(Cl)c2c(c1)OCO2` (configuration not stated), the INHIBITION is listed as 16.7%.

On to `Cc1noc(-c2ccc(N3CCCC(C(=O)N4CCSCC4)C3)nc2)n1` (configuration not stated), for which the INHIBITION is reported as 28.8%. In the case of `O=C(NC1CC1)c1cc(C2CC2)nc2onc(C3CCNCC3)c12` it was 24.2%; in that of `CCS(=O)(=O)N1C[C@@H](c2ccccc2)[C@@]2(CCNC2=O)C1`, 48.4%. In the case of `O=S(=O)(c1cccs1)N1CCCn2nnc(CN3CCCCC3)c2C1`, the INHIBITION worked out at 23.2%.

For the molecule `CCS(=O)(=O)CCCOc1nc(-c2ccccc2Cl)no1`, the INHIBITION was found to be 50%. Turning to `Cc1cnn(CC2CCCN2CC(=O)N(C)Cc2ccsc2)c1` (configuration not stated), the INHIBITION is listed as 34.5%.

`O=C([C@H]1CC[C@@H]2[C@@H](CCN2Cc2ccsc2)O1)N1CCOCC1`: the INHIBITION was -45.5%. For `O=C(CCCc1nnc(-c2ccccc2)o1)N1CCC1`, the INHIBITION was 28.8%. Turning to `Cc1noc(-c2ccc(N3CCC[C@H]3CO)nc2)n1`, the INHIBITION is on record as 17.6%. In the case of `COCCC1(CNC(=O)Nc2ccc(-n3nccn3)cc2)CCC1` it was -23.3%. For `CCNc1ccnc(N2CCN(Cc3ncccc3C)CC2)n1`, the INHIBITION is 51.3%.

Regarding `CNc1ncc(C(=O)N2CCCC(CO)(CCCOC)C2)cn1` (configuration not stated), the INHIBITION is recorded as 31.3%.

As to `CCOCC1CN(Cc2nccs2)Cc2nn(CC3CC3)cc21` (configuration not stated), the INHIBITION was found to be 11.4%.

In the case of `Cn1cc(CN2CCC(c3ccncc3)CC2)cn1`, the INHIBITION is recorded as 23.35%. With `CCS(=O)(=O)N1CCCC2(COCCN(c3nncs3)C2)C1` (configuration not stated), the INHIBITION was determined as 28.2%. Regarding `COCCNC(=O)C(C)N1CCN(C)CC1` (configuration not stated), the INHIBITION is 4.41%. Consider `CCCN1CCN(C(=O)c2ccc3nc(C)oc3c2)[C@H]2CS(=O)(=O)C[C@H]21`, for which the INHIBITION is 33%. `COCCNC(=O)[C@@H]1CC[C@@H]2[C@@H](CCN2c2ncc(F)cn2)O1`: the INHIBITION is listed as 0.734%.

With `CCN1CCN(C(=O)c2cc(C(F)(F)F)n[nH]2)[C@H]2CS(=O)(=O)C[C@H]21`, the INHIBITION was determined as 33.7%.

Turning to `COCc1noc(-c2ccc(N3CCCC3c3ccc(F)cc3)nc2)n1` (configuration not stated), the INHIBITION turned out to be 18.5%. In the case of `Cc1nccn1C1CCCN(C(=O)COCC2CC2)C1` (configuration not stated), the INHIBITION was 22.9%. For the molecule `Cc1ccc(Cn2c(=O)[nH]c3cccnc3c2=O)cc1`, the INHIBITION came out at -5.64%. Then `CSCC[C@H](N)c1nnc(SCc2cc(C)ccc2C)o1`, with 12.5%.

On to `C=C(C)COCCNC(=O)Nc1cccc(Cn2nc(C)nc2C)c1`, for which the INHIBITION was 62.8%.

As for `CC(c1cccc(-c2nccn2CCc2ccccn2)c1)N(C)C` (configuration not stated), the INHIBITION is reported as 36.5%.

For the molecule `Cc1oncc1C(=O)N1CCC2(CC1)C(c1cnn(C)c1)CC(=O)N2C` (configuration not stated), the INHIBITION amounted to -15.5%. In the case of `COc1ccc(NC(=O)C2CC(=O)N(C)C2)cn1` (configuration not stated) it was 45.7%; in that of `N#Cc1c(N)nc2c(c1-c1c[nH]nc1C1CCCCC1)CC(N)CC2` (configuration not stated), -2.43%. Then `O=C(c1ccc(O)nc1)N1CCC(Nc2cccnn2)CC1`, with 29.4%. `O=c1cc(C2CCNCC2)nc(CCCc2ccccc2)[nH]1`: the INHIBITION is given as 22.7%. As to `Cc1cnn(C2CCCN(C(=O)Cc3cn4ccsc4n3)C2)c1` (configuration not stated), the INHIBITION was -9%.

Turning to `Cc1cc(C(F)(F)F)nn1C(C)C(=O)NN1CCOCC1` (configuration not stated), the INHIBITION is on record as -4.12%. Then `CC(C)=CCN1CC2(CCN(Cc3ncc[nH]3)CC2)CC1=O`, with 4.82%; and `COCCN1CCC(c2cncc(-c3cccc(Cl)c3)n2)CC1`, with -5.71%. For `c1csc(CN2CCCn3cnc(COCC4CC4)c3C2)n1`, the INHIBITION is listed as 37.8%.

`Cc1nc(N2Cc3cnn(Cc4ccc(F)cc4)c3C2)no1`: the INHIBITION is given as 12.8%. For `Cc1cc(S(=O)(=O)N2CCc3ccc(F)cc32)cc(C(=O)O)c1C`, the INHIBITION stood at 61.3%.
